In PubChem BioAssay one finds composite z-score and z-score data, which are given here for 17 molecules.

Activity calls are given as the source filed them. Unless noted, how the calls were made is not given here.

Test [1] concerns XIP peptide (Xip251-270) binding. Kind of test: XIP fragment 251-270 binding compounds – biochemical, small-molecule microarray, fluorescence 635/667 nm, 0.1 µg/mL protein, primary screen (AID 1182). The settings on record: fluorescent protein binding, 635 nm, higher = more signal, called active from +8 up or from −8 down.
The next test deals with XIP peptide (Xip251-270). The test can be described thus: compounds binding XIP fragment 251-270 – biochemical, small-molecule microarray, fluorescence 635/667 nm, 0.5 µg/mL protein, primary screen (AID 1183). The settings on record: fluorescence 635 nm, higher = more signal.
Test [2] is described as follows: blood-stage malaria parasite viability loss – strain 3D7, DAPI fluorescence, 100 nL, primary screen (AID 1184).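 Further: parasites grown inside human red blood cells in medium with human serum.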 The settings on record: P. falciparum 3D7 growth, 3 d, higher = more signal.
Test [3] has as its target Homeobox protein Hox-A13 (Mus musculus) (UniProt Q62424). The test can be described thus: disruptors of Hoxa13 oligonucleotide interaction – biochemical, fluorescence polarization, labeled oligonucleotide, primary screen (AID 1185). The settings on record: Hoxa13:DNA binding, 15 min, higher = more signal, called active from +8 up or from −8 down.
Test [4] in a line: blockers of DNA damage checkpoint Chk1 activation – imaging, HeLa, hydroxyurea, phospho-Chk1 antibody, percent positive cells, primary screen (AID 1186). The settings on record: hydroxyurea-induced phospho-Chk1 immunofluorescence imaging, higher = more signal.
Test [5] in a line: blockers of DNA damage checkpoint Chk1 activation – imaging, HeLa, hydroxyurea, phospho-Chk1 nuclear intensity, primary screen (AID 1187). As to conditions: hydroxyurea-induced phospho-Chk1 immunofluorescence imaging, higher = more signal.

Sequence of Homeobox protein Hox-A13 (Mus musculus) (Q62424 whole entry, looked up): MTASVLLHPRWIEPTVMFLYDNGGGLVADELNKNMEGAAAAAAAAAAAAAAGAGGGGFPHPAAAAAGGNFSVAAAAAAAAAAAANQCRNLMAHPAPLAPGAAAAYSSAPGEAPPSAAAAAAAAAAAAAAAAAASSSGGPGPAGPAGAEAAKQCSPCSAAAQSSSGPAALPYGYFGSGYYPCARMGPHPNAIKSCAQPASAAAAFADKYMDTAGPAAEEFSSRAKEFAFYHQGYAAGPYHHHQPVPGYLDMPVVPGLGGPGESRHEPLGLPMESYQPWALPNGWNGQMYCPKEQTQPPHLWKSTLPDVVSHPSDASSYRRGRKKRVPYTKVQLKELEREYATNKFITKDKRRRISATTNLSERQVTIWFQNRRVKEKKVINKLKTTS

`CCCCCCc1nc(-c2ccc(OC)nc2)cc2c1[Si](C(C)C)(C(C)C)O[C@H]2c1ccccc1`: the values for the composite z-score (in test [1]; with XIP peptide (Xip251-270)) were -0.652 (inactive) and -0.487, respectively. Besides, the z-score in test [2] was -0.421; in test [3] it was -2.62 (inactive); in test [4], -0.732 (inactive); in test [5], -0.722 (inactive).
For `CCOC(=O)C[C@H]1[C@H](OC(=O)c2ccc(C(=O)c3ccccc3)cc2)[C@@H](NC(=O)c2ccccc2)c2cc(OCCCO)ccc2N1C(=O)c1ccc2ccccc2n1`, the composite z-score was 0.0933 (inactive) in test [1] and 0.0113 with XIP peptide (Xip251-270). Also, the z-score in test [2] is -1.43; in test [3] it was -3.02 (inactive); in test [4] it was 0.193 (inactive); in test [5], -0.363 (inactive).
In the case of `C=CCC(OC(C)=O)[C@@H]1[C@@H](N(Cc2ccc(-c3cccc(C(F)(F)F)c3)o2)C(=O)c2ccc(C)cc2)c2cc(OCCCO)ccc2N1C(=O)Cc1ccc2ccccc2c1` (some centres not stated), the composite z-score in test [1] is 0.332 (inactive); in the test on XIP peptide (Xip251-270) it was -0.0506. Moreover, the z-score was 0.337 in test [2], -0.62 (inactive) in test [3], -0.385 (inactive) in test [4] and -0.709 (inactive) in test [5].
For the molecule `COCCOC(=O)N1C(=O)[C@@]2(c3cc(C#CCC(C(=O)OC)C(=O)OC)ccc31)[C@H](c1ccccc1OCCO)N1[C@H](c3ccccc3)[C@H](c3ccccc3)OC(=O)[C@H]1[C@@H]2C(=O)NC[C@H](O)c1ccccc1`, the composite z-score was 1.42 (inactive) in test [1] and 0.705 in the test with XIP peptide (Xip251-270). Besides, the z-score in test [2] was -2.31; in test [3], -1.77 (inactive); in test [4] it was -0.0638 (inactive); in test [5], -0.19 (inactive).
In the case of `O=C1c2ccccc2[C@](Cc2ccccc2I)(C(=O)NCCN2CCOCC2)[C@H](c2ccc(CO)cc2)N1Cc1ccccc1Cl`, the composite z-score is 1.08 (inactive) in test [1] and 0.862 in the test on XIP peptide (Xip251-270). The z-score is -1.47 in test [2], -4.29 (inactive) in test [3], -0.206 (inactive) in test [4] and -0.183 (inactive) in test [5].
With `C=C(COC)C(=O)CC[C@@H](OC(C)=O)c1ccc(CO)o1`, the composite z-score was 0.861 (inactive) in test [1] and -0.0256 with XIP peptide (Xip251-270). Moreover, the z-score is 0.216 in test [2], -3.72 (inactive) in test [3], 0.293 (inactive) in test [4] and 0.384 (inactive) in test [5].
For `O=C1N(Cc2ccccc2)c2ccccc2[C@@H]2OC(c3ccc(OCCCO)cc3)=N[C@]12CCS(=O)(=O)c1ccccc1`, the composite z-score in test [1] was 0.7 (inactive); with XIP peptide (Xip251-270), 0.677. Moreover, the z-score is -2.13 in test [2], 1.28 (inactive) in test [3], -0.413 (inactive) in test [4] and -0.77 (inactive) in test [5].
For `COCCOC(=O)N1C(=O)[C@@]2(c3ccccc31)[C@H](c1ccc(O)cc1)N1[C@H](c3ccccc3)[C@H](c3ccccc3)OC(=O)[C@H]1[C@@H]2C(=O)Nc1nc2ccccc2s1`, the figures for the composite z-score (in test [1]; with XIP peptide (Xip251-270)) were 0.343 (inactive) and 0.78, respectively. Besides, the z-score in test [2] was 0.194; in test [3], -0.526 (inactive); in test [4], -0.0228 (inactive); in test [5] it was 0.221 (inactive).
As to `CC[C@@H]1C=C(C(=O)O)[C@H](c2ccc(Br)cc2)N1S(=O)(=O)c1ccc(C)cc1`, the composite z-score is 0.693 (inactive) in test [1] and 0.159 in the test with XIP peptide (Xip251-270). In addition, the z-score in test [2] was -0.737; in test [3] it was -3.11 (inactive); in test [4], -0.0321 (inactive); in test [5], 0.0367 (inactive).
As for `OCCCC1=CC(c2cccs2)N(Cc2cc3c(cc2Br)OCO3)CC1` (configuration not stated), the figures for the composite z-score (in test [1]; with XIP peptide (Xip251-270)) were 0.412 (inactive) and 0.435, respectively. Also, the z-score in test [2] is -1.82; in test [3], -2.36 (inactive); in test [4], 0.32 (inactive); in test [5], 0.998 (inactive).
As for `O=C1C[C@@](C(=O)NCCN2CCOCC2)(c2ccc([N+](=O)[O-])cc2)[C@@H](c2ccc(CO)cc2I)N1CC12CC3CC(CC(C3)C1)C2`, the composite z-score is 0.634 (inactive) in test [1] and 0.761 with XIP peptide (Xip251-270). For the same molecule, the z-score was -2.04 in test [2], -3.99 (inactive) in test [3], -0.894 (inactive) in test [4] and -1.24 (inactive) in test [5].
As for `C=CCC(OC(C)=O)[C@@H]1[C@@H](N(Cc2ccc(-c3ccccc3)cc2)C(=O)Cc2ccc(OC)cc2)c2cc(OCCCO)ccc2N1C(=O)Cc1ccc2ccccc2c1` (some centres not stated), the composite z-score in test [1] was 1.46 (inactive); with XIP peptide (Xip251-270), -0.282. Further, the z-score in test [2] was -0.874; in test [3] it was -1.62 (inactive); in test [4], 0.802 (inactive); in test [5] it was 0.325 (inactive).
Consider `CC(=O)NCCCC[C@@H]1NC(=O)[C@H]2C[C@@H](C(=O)NCCCCCCNC(=O)CS)[C@@H](c3ccc(O)cc3)N2C1=O`, for which the composite z-score was 0.957 (inactive) in test [1] and 0.818 with XIP peptide (Xip251-270). In addition, the z-score in test [2] is -1.26; in test [3], -4.69 (inactive); in test [4] it was 0.307 (inactive); in test [5], 0.663 (inactive).
For the molecule `C=CCC(OC(C)=O)[C@@H]1[C@@H](N(Cc2cc3ccccc3o2)C(=O)c2cccc3ccccc23)c2cc(OCCCO)ccc2N1C(=O)c1ccc(-c2ccccc2)cc1` (some centres not stated), the composite z-score was 0.277 (inactive) in test [1] and 0.287 in the test with XIP peptide (Xip251-270). Further, the z-score was -3.01 in test [2], -0.424 (inactive) in test [3], 0.0396 (inactive) in test [4] and 0.577 (inactive) in test [5].
Regarding `C=C(/C(=C/C[C@H](OC(C)=O)c1ccccc1OCCO)c1cnc2ccccc2c1)C(C)C`, the composite z-score in test [1] is 0.609 (inactive); in the test with XIP peptide (Xip251-270), -0.167. Further, the z-score in test [2] was -2.76; in test [3], -5.41 (inactive); in test [4], 0.284 (inactive); in test [5], -0.141 (inactive).
Consider `COc1ccc(CCNC(=O)[C@@]2(Sc3ccc(C)cc3)CC(=O)N(C3Cc4ccccc4C3)[C@@H]2c2ccc(CO)cc2I)cc1`, for which the composite z-score in test [1] is -0.0449 (inactive); in the test on XIP peptide (Xip251-270), 0.81. Besides, the z-score in test [2] is -0.725; in test [3] it was -2.4 (inactive); in test [4], 0.136 (inactive); in test [5], 0.684 (inactive).
As to `COCCOC(=O)N1C(=O)[C@@]2(c3cc(C#CCC(C(=O)OC)C(=O)OC)ccc31)[C@H](c1ccccc1OCCO)N1[C@H](c3ccccc3)[C@H](c3ccccc3)OC(=O)[C@H]1[C@@H]2C(=O)N1CCN(c2ncccn2)CC1`, the composite z-score in test [1] is 0.311 (inactive); in the test with XIP peptide (Xip251-270) it was 0.62. For the same molecule, the z-score is -2.25 in test [2], 0.271 (inactive) in test [3], -0.225 (inactive) in test [4] and -0.236 (inactive) in test [5].
